We go through 95 molecules from PubChem BioAssay AID2796 (The Scripps Research Institute Molecular Screening Center, 2010).

The structures appear in SMILES notation. Hit rate of the full screen: of about 320,000 compounds, about 8,000 (2.5%) were called active. This is one part of a sample in which actives are shown more often than they occur. Values without a mark were called inactive. No stated cut-off is given here; in the data, active means activation above about 47%; inactive means the rest.

For this assay, the target named is Aryl hydrocarbon receptor (Homo sapiens) (UniProt P35869). As to the kind of experiment: AHR activators, primary screen, cell-based, luminescence, luciferase reporter, human (AID 2796).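 Further: 0% = vehicle wells and 100% = reference agonist.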 The settings on record: AHR-responsive luciferase reporter cells, at 5 µM, hits give high values. For orientation: A reporter such as luciferase makes a cellular process visible.
Sequence of Aryl hydrocarbon receptor (Homo sapiens) (P35869 whole entry, looked up): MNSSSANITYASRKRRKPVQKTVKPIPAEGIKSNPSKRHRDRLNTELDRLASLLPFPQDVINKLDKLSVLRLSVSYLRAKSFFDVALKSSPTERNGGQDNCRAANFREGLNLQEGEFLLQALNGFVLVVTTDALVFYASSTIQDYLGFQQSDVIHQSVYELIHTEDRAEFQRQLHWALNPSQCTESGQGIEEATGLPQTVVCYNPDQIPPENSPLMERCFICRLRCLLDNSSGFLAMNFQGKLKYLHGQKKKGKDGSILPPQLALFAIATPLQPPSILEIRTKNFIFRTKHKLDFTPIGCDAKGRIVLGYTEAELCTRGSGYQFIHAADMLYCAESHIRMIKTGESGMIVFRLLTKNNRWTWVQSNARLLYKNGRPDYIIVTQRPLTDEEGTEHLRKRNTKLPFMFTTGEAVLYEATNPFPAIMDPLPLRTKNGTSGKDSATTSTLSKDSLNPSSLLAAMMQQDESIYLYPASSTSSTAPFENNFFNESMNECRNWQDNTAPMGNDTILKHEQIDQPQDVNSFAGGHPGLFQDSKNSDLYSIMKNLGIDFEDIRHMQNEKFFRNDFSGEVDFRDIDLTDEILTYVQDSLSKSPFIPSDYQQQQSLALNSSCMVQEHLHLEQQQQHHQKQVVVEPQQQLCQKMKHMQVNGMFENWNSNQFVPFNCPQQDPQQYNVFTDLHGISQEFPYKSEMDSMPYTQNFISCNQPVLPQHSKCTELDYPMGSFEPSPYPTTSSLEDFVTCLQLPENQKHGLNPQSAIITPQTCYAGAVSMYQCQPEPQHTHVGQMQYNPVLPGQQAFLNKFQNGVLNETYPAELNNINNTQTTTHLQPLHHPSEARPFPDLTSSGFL
As for `CC1(C)CC(=O)C=C(NCCN2CCNCC2)C1`, the activation was 3.32%.

As to `CC(NC(=O)COC(=O)c1ccc(Cl)cc1O)c1ccc(F)cc1` (stereo not given), the activation is 3.35%. In the case of `C=CCN(C(=O)c1cc(C)cc(C)c1)C1(C(=O)Nc2ccccc2)CCN(C(C)C)CC1`, the activation was 5.4%. In the case of `COc1cccc(/C(C)=N/Nc2ncc(Cl)cc2Cl)c1`, the activation was 53.5% (active). Consider `O=C(COC(=O)c1ccc2c(c1)OCCO2)NCc1ccccc1Cl`, for which the activation was -0.15%. On to `COc1ccccc1-c1nnc(SCC(=O)Nc2ccccc2)o1`, for which the activation is 75.5% (active).

`C/C(=N/NC(=O)c1ccncc1)c1ccc2c(c1)OCO2`: the activation was 24.8%. To `Cc1cc(O)c(Sc2ccccc2)c(=O)o1` belongs 0.97%; to `CC(Sc1nc2cc(Cl)ccc2s1)C(=O)Nc1ccc2c(c1)OCO2` (stereo not given), 65.3% (active).

Regarding `CC(OC(=O)c1c(F)cccc1F)C(=O)NCCC1=CCCCC1` (stereo not given), the activation is 1.47%. The value for `CCOC(=O)C1CCN(S(=O)(=O)c2c(C)noc2C)CC1` was -0.3%. The value for `Nc1c(NCCc2ccccc2)c2ccccc2oc1=O` was 67.9% (active); that for `O=C(NNc1cc(Cl)cc(Cl)c1)c1c(F)cccc1Cl` was 10.2%; that for `CSc1ccc(C#N)cc1NC(=O)c1ccc(Cl)cc1` was 96.9% (active).

Consider `C=CCn1c(=NC(=O)c2ccc(S(=O)(=O)N3CCCC3)cc2)sc2cc(NC(C)=O)ccc21`, for which the activation was 1.47%. For `CCCC(=O)Nc1ccc(C(=O)NCCCn2ccnc2)cc1`, the activation is 0.23%. The value for `Cc1ccc2c(Cl)c(C(=O)NCCCn3ccnc3)sc2c1` was 55.7% (active). To `COc1ccc(NC(=O)C2COc3ccccc3O2)cc1` (stereo not given) belongs 1.18%; to `COc1cc(OC)c(NS(=O)(=O)c2cn(C)cn2)cc1Cl`, -0.48%. Take `COc1ccc(C2OCC3(CO2)SC(=O)NC3=O)cc1OC` (stereo not given): the activation is 3.57%. The value for `OC(COCCC12CC3CC(CC(C3)C1)C2)CN1CCCCC1` (stereo not given) was 0.68%; that for `O=C(CCCCn1c(=O)[nH]c2ccccc2c1=O)NCc1ccc2c(c1)OCO2` was 79.9% (active); that for `COc1cc(C#Cc2ccc3cc(CCCO)oc(=O)c3c2)cc(OC)c1` was 1.38%. The value for `O=C(CSc1nccc(=O)[nH]1)Nc1ccc(N2CCOCC2)c(Cl)c1` was 0.92%; that for `CCOCCCNC(=O)C(NC(=O)CNC(=O)c1ccccc1)c1ccc(C)cc1` (stereo not given) was 0.56%; that for `O=C(Nc1ccccc1)c1ccc(NC(=O)c2cccs2)cc1` was -3.44%. In the case of `O=C(O)c1cccc2c1C(=O)N(C1CCCC1)C2`, the activation was -3.11%. To `CCOC(=O)c1nc(C)n(-c2ccc(Cl)cc2Cl)n1` belongs 2.68%. To `c1ccc(-c2nnc(SCc3nc4ccccc4[nH]3)o2)cc1` belongs 59.8% (active); to `O=C(Cn1ncc(N2CCCC2)c(Br)c1=O)c1ccc(Cl)cc1`, 3.04%. For the molecule `COc1ccc2c(c1OC)C(=O)OC2Nc1nc(-c2ccccc2)cs1` (stereo not given), the activation was -5.46%.

As for `Cc1cccc(OCC(O)CN2CCN(CCN3C(=O)c4cccc5cccc(c45)C3=O)CC2)c1C` (stereo not given), the activation is 1.57%. In the case of `Cc1nn(-c2cc(Cl)ccc2N)c(=O)c2ccccc12`, the activation is 0.58%.

Consider `CCOC(=O)c1ccc(-c2ccc(C(=O)Nc3cccnc3)o2)cc1`, for which the activation was 48.9% (active). In the case of `COc1ccccc1NC(=O)C1=C(C)Nc2ncnn2C1c1ccc(C)o1` (stereo not given), the activation is 13.1%. With `Cc1ccc(CNC(=O)CC2Sc3ccccc3NC2=O)cc1` (stereo not given), the activation was 4%. The value for `Cc1noc(C)c1S(=O)(=O)N(C)C[C@H]1Oc2c(NC(=O)Nc3ccc4c(c3)OCO4)cccc2C(=O)N([C@H](C)CO)C[C@@H]1C` was 0.19%; that for `COc1ccc(CNC(=O)COC(=O)C(CCSC)N2C(=O)c3ccccc3C2=O)cc1` (stereo not given) was -0.44%. To `CCOC(=O)CNC(=O)N1c2ccccc2Sc2ccccc21` belongs -1.17%. `CC(C)CNc1ncnc2c1cnn2Cc1ccc(Cl)cc1`: the activation is 0%. On to `CC1CCN(C(=S)c2cccc([N+](=O)[O-])c2)CC1`, for which the activation was -3.58%. The value for `CCn1c2ccccc2c2cc(NC(=O)COC(=O)c3cc(S(=O)(=O)N4CCCCC4)ccc3Cl)ccc21` was 34.2%. To `COc1cc(/C=N/NC(=O)CNC(=O)c2ccncc2)ccc1OC(C)=O` belongs 0.59%; to `O=C(/C=C/c1ccccc1)N/C(=C/c1ccccc1)C(=O)Nc1ccccc1O`, 74.4% (active); to `COc1ccc(/C=N/NC(=O)c2cc(-c3cccc(C)c3)nc3ccccc23)cc1O`, 21.2%.

As for `CCC(c1nnnn1Cc1ccco1)N(CCc1ccccc1)Cc1cc2cccc(C)c2[nH]c1=O` (stereo not given), the activation was 19.4%. In the case of `CCN(CC)c1ccc(/C=N/NC(=O)c2cnccn2)c(O)c1`, the activation is 22.4%. For the molecule `O=[N+]([O-])c1cc(S(=O)(=O)NCCc2ccccn2)ccc1Cl`, the activation was -0.28%.

In the case of `O=C(CC1NCCc2ccccc21)Nc1cccc(Cl)c1` (stereo not given), the activation was 8.99%. To `CN1CCN(/N=C/c2ccc(-c3ccc([N+](=O)[O-])cc3)o2)CC1` belongs 38.6%. To `CCCc1cc(=O)oc2c(C)c(OCC(=O)NCc3ccccn3)ccc12` belongs 65.7% (active); to `CCn1c(CSc2ncccn2)nnc1SCC(=O)N1c2ccccc2CC1C` (stereo not given), -1.92%. With `COc1ccc(S(=O)(=O)N2CCOCC2)cc1NC(=O)CSc1ncnc2ccccc12`, the activation is 13.1%. The value for `COC(=O)C1=C(C)N(C(C)c2ccccc2)C(=O)/C1=C\c1ccco1` (stereo not given) was 1.2%. `O=C(NC(=O)c1ccc(Cl)c(Cl)c1)OC1CCS(=O)(=O)C1` (stereo not given): the activation was 2.16%.

As to `CSc1ncccc1C(=O)Nc1ccc2c(c1)OCO2`, the activation is 32.3%. To `COc1ccc(NCCc2ccccn2)cc1` belongs 4.86%. `CC(C)(C)c1ccc(SCCc2ccncc2)cc1`: the activation is 14.1%. The value for `CCOc1cc(-c2cc(-c3ccc(OC)cc3)nc(N)c2C#N)ccc1O` was 0.62%. The value for `COc1cccc(OC)c1C(=O)Nc1ccc(N2CCCCC2)cc1` was 79.6% (active); that for `O=C(Nc1cccc(NC(=O)c2ccccc2[N+](=O)[O-])c1)c1ccccc1Cl` was 8.43%. The value for `CC1=NN(C(N)=S)C(=O)C1N=Nc1cc(Cl)ccc1Cl` (stereo not given) was 11.5%. Consider `CCOc1ncccc1C(=O)NNC(=O)c1cccc(S(=O)(=O)Nc2ccccc2OC)c1`, for which the activation is -1.36%. Consider `O=C1/C(=C/c2ccc3c(c2)OCO3)Oc2cc(OCC(=O)N3CC(O)C[C@H]3C(=O)O)ccc21` (stereo not given in full), for which the activation is 0.62%. As to `O=C(CC1NCCNC1=O)Nc1ccc(Oc2ccccc2)cc1` (stereo not given), the activation is 5.88%. To `Cn1cccc1/C=N/NC(=O)c1ccc(OC(F)(F)C(F)F)cc1` belongs 3.37%; to `CCc1ccc2nc3sc(C(=O)Nc4nnc(CC)s4)c(N)c3cc2c1`, 0.59%; to `Cc1ccc(Nc2nc(CSc3nnnn3-c3ccccc3)cc(=O)[nH]2)cc1`, 73.4% (active). To `COc1cccc(C(=O)Nc2nnc(S(=O)(=O)N3CCCCC3)s2)c1` belongs 9.59%; to `N#CC1(NC(=O)COc2ccc3oc4ccccc4c3c2)CCCCC1`, 4.73%; to `CCOC(=O)C1CCN(c2ncnc3c2oc2ccc(Br)cc23)CC1`, 66.9% (active). The value for `CC(C)(C)n1nc(Cc2cccc3ccccc23)c(C#N)c1N` was 51.2% (active); that for `CC(C)(C)c1cc(C(=O)NCc2cccnc2)ccn1` was 5.21%.

Regarding `CNS(=O)(=O)c1ccc(C(=O)NCC(=O)NCCc2ccc3c(c2)OCCO3)cc1`, the activation was -1.1%. As to `O=C(CCc1nc(-c2ccccc2)no1)Nc1cccc(C(=O)NC2CC2)c1`, the activation is 0.82%.

Consider `CCOc1ccc(NC(=O)[C@H](C)NC(=O)C2CC(=O)N(c3ccc(OC)cc3)C2)cc1` (stereo not given in full), for which the activation was 1.62%. As to `COc1ccccc1C(=O)NCCC(=O)NN1C(=O)NC2(CCCCC2)C1=O`, the activation is -0.92%. `COc1cc(NC(=O)CSc2ccc(-c3cccnc3)nn2)cc(OC)c1`: the activation is 44.9%.

On to `Cc1nn(Cc2ccc(Cl)cc2)c(Cl)c1/C=N/NC(=O)c1cccnc1`, for which the activation was 96.6% (active). With `CCN1/C(=C\c2ccc3ccccc3[n+]2CC)Sc2cc(C)ccc21`, the activation was -7.56%. Consider `COc1ccccc1/C=N\Nc1cc(C)nc(-n2nc(C)cc2C)n1`, for which the activation is 70.2% (active). The value for `CSc1ncnc2sc(C)c(C)c12` was 1.25%; that for `CCc1ccc(CNC(=O)CCc2nc(-c3cccs3)no2)cc1` was 4.73%; that for `Clc1ccc(Cc2nnc(-c3cccs3)o2)cc1` was -4.17%. As for `O=C(Nc1ccc2c(c1)CCC2)c1ccc(Br)s1`, the activation is 12%. To `CCN1C(=O)C(C(=O)NC(C)c2ccccc2)C2CC1(C)Oc1ccccc12` (stereo not given) belongs 2.9%; to `Cn1cccc1/C=N/NC(=O)CNc1cccc2ccccc12`, 5.35%. To `CCCCNC(=S)N/N=C1\CCCCc2ccccc21` belongs 13.7%; to `Cn1cccc1C(=O)OCC(=O)NCCc1ccccc1`, 7.54%; to `CCCCn1nc(C(=O)Nc2cccc(C(=O)NC3CC3)c2)c2ccccc2c1=O`, -0.03%.

With `COc1ccc(C(C(O)C(=O)c2c[nH]c3ccccc23)N2CCN(c3ccccc3)CC2)cc1` (stereo not given), the activation is 12.8%. Take `Cc1ccc(/C=C(\C#N)C(=O)Nc2cccc3ncccc23)o1`: the activation was 7%. The value for `Cc1ccc(C)c(NC(=O)COC(=O)CSc2ccccc2)c1` was -0.94%. In the case of `COc1ccccc1-c1nnc(SCC(=O)N2CC(C)CC(C)C2)o1` (stereo not given), the activation was 29%. To `N#C/C(=C\c1cccnc1)C(=O)Nc1ccc(SC(F)F)cc1` belongs 3.63%.
